Columns and labels:
Experiment in all cases: growth inhibition (% activity, log2 RLU normalised to DMSO / staurosporine); higher = more growth inhibition
Conditions in all cases: 33 µM
DIPGX29 = system: DIPGX29 (H3.3 K27M diffuse intrinsic pontine glioma line)
Procedure, shortened: (§1)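 For each approved drug, the growth-inhibition value is the replicate median of per-plate normalised CellTiter-Glo data. Luminescence was log2-transformed and expressed as % activity between solvent and positive control wells. Drugs were applied in triplicate at a single final concentration of about 33 μM for 7 days at 37 °C, 5% CO2 to pHGG cell lines and H9-derived neural stem cells.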

DIPGX37 = system: DIPGX37 (H3.3 K27M diffuse intrinsic pontine glioma line)
Procedure, shortened: as §1

DIPGX7 = system: DIPGX7 (H3.3 K27M diffuse intrinsic pontine glioma line)
Procedure, shortened: as §1

DIPGX9 = system: DIPGX9 (diffuse intrinsic pontine glioma line)
Procedure, shortened: as §1

HGGX39 = system: HGGX39 (paediatric high-grade glioma line)
Procedure, shortened: as §1

HGGX6 = system: HGGX6 (H3.3 G34R paediatric high-grade glioma line)
Procedure, shortened: as §1

HNSC = system: HNSC
Procedure, shortened: as §1

SUDIPGIV = system: SUDIPGIV (diffuse intrinsic pontine glioma line)
Procedure, shortened: as §1

SUDIPGVI = system: SUDIPGVI (diffuse intrinsic pontine glioma line)
Procedure, shortened: as §1

SUDIPGXIII = system: SUDIPGXIII (diffuse intrinsic pontine glioma line)
Procedure, shortened: as §1

Row | SMILES | growth inhibition (DIPGX29) [%] | growth inhibition (DIPGX37) [%] | growth inhibition (DIPGX7) [%] | growth inhibition (DIPGX9) [%] | growth inhibition (HGGX39) [%] | growth inhibition (HGGX6) [%] | growth inhibition (HNSC) [%] | growth inhibition (SUDIPGIV) [%] | growth inhibition (SUDIPGVI) [%] | growth inhibition (SUDIPGXIII) [%]
1 | COc1ccc(CN(CCN(C)C)c2ccccn2)cc1 | -4.36 | -0.213 | -2.04 | -0.968 | 2.69 | -3.48 | -2.01 | -2.03 | -1.61 | 0.98
2 | CS(=O)(=O)c1ccc(C2=C(c3ccccc3)C(=O)OC2)cc1 | -1.33 | -0.751 | -1.9 | -1.51 | -1.94 | -2.78 | -3.76 | -4.83 | -0.628 | 0.203
3 | Clc1ccc2nsnc2c1NC1=NCCN1 | -1.22 | -2.25 | -1.44 | -1.35 | -0.915 | -1.61 | -2.35 | -2.55 | -2.56 | -1.44
4 | CO[C@H]1/C=C/O[C@@]2(C)Oc3c(C)c(O)c4c(O)c(c5c(nc6cc(C)ccn65)c4c3C2=O)NC(=O)/C(C)=C\C=C\[C@H](C)[C@H](O)[C@@H](C)[C@@H](O)[C@@H](C)[C@H](OC(C)=O)[C@@H]1C | -0.23 | 1.09 | 0.284 | 1.81 | 1.27 | 1.5 | 0.942 | -1.07 | 1.39 | -1.05
5 | COC(=O)C1=C(C)NC(C)=C(C(=O)OCCN(C)Cc2ccccc2)C1c1cccc([N+](=O)[O-])c1 (stereo not given) | 1.83 | 4.39 | 2.64 | 2.12 | 6.81 | 0.277 | 13 | 3.58 | -1.74 | 2.92
6 | O=C(c1ccccc1)c1ccc2n1CCC2C(=O)O (stereo not given) | 1.07 | -0.408 | 0.977 | -1.13 | -0.11 | 1.54 | -1.61 | -5.47 | 0.251 | 0.0715
7 | COc1c(N2C[C@@H]3CCCN[C@@H]3C2)c(F)cc2c(=O)c(C(=O)O)cn(C3CC3)c12 | 0.967 | 2.87 | 5.33 | 1.28 | 3.99 | 2.07 | 2.61 | 0.935 | 2.05 | -1.1
8 | CC(C)(OCc1nn(Cc2ccccc2)c2ccccc12)C(=O)O | -3.94 | -1.16 | -1.8 | -2.2 | -3.82 | -4.18 | -2.36 | -3.25 | -2.56 | 0.0548
9 | CN(C)CCOC(c1ccccc1)c1ccccc1 | -3.3 | -0.629 | -0.0174 | -1.77 | -3.3 | -2.72 | 2.53 | -1.12 | -3.73 | -1.22
10 | CC[C@]1(O)C[C@H]2CN(CCc3c([nH]c4ccccc34)[C@@](C(=O)OC)(c3cc4c(cc3OC)N(C=O)[C@H]3[C@@](O)(C(=O)OC)[C@H](OC(C)=O)[C@]5(CC)C=CCN6CC[C@]43[C@@H]65)C2)C1 | 23.4 | 12.5 | 15.1 | 22.7 | 21.3 | 17.5 | 60.5 | 35.7 | 38.9 | 30.9
11 | CCOC(=O)C1=C[C@]2(CC)CCCN3CCc4c(n1c1ccccc41)[C@@H]32 | -2.05 | 0.343 | 1.55 | 0.728 | 0.726 | -1.58 | 34.5 | 1.95 | 0.167 | 3.3
12 | Cc1cn([C@@H]2C[C@@H](O)[C@H](CO)O2)c(=O)[nH]c1=O | 0.778 | -0.0219 | 0.328 | -2.07 | -0.771 | -3.82 | 1.03 | -0.72 | -10.2 | -2.27
13 | CCCc1cc(C(N)=S)ccn1 | -2.06 | -0.994 | -2.65 | -1.15 | -0.973 | 0.551 | -2.9 | -2.46 | -0.254 | 0.671
14 | Clc1ccc(CCC(Cn2ccnc2)Sc2c(Cl)cccc2Cl)cc1 (stereo not given) | 5.06 | 1.97 | 3.57 | 4.57 | 13.2 | 10.2 | 10.2 | 13.5 | 4.83 | 11.4
15 | O=C(O)c1cc(/N=N/c2ccc(S(=O)(=O)Nc3ccccn3)cc2)ccc1O | 1.07 | -1.79 | 1.57 | 0.949 | 1.21 | 1.04 | -0.205 | 0.115 | 1.96 | -0.524
16 | Clc1ccc2c(c1)C(N1CCNCC1)=Nc1ccccc1O2 | 0.461 | 1.52 | 1.07 | 1.29 | 4.43 | -0.239 | 0.635 | 0.284 | 2.1 | 0.741
17 | C=C1c2cccc(O)c2C(O)=C2C(=O)[C@]3(O)C(O)=C(C(N)=O)C(=O)[C@@H](N(C)C)[C@@H]3[C@@H](O)[C@H]12 | -0.484 | 2.83 | -0.0391 | -1.06 | 2.68 | -0.509 | 0.179 | 2.28 | -1.04 | 1.14
18 | CN1CCN2c3ncccc3Cc3ccccc3C2C1 (stereo not given) | -2.74 | -1.56 | -0.7 | -1.19 | 1.93 | -2.31 | 2.94 | -0.123 | -5.43 | -0.736
19 | O=c1ccn([C@@H]2O[C@H](CO)[C@@H](O)[C@H]2O)c(=O)[nH]1 | -0.716 | -1.37 | 1.57 | -0.704 | 0.73 | -4.51 | 17.6 | -1.57 | -0.357 | -2.42

Row | SMILES | growth inhibition (DIPGX29) [%] | growth inhibition (DIPGX37) [%] | growth inhibition (DIPGX7) [%] | growth inhibition (DIPGX9) [%] | growth inhibition (HGGX39) [%] | growth inhibition (HGGX6) [%] | growth inhibition (HNSC) [%] | growth inhibition (SUDIPGIV) [%] | growth inhibition (SUDIPGVI) [%] | growth inhibition (SUDIPGXIII) [%]
20 | O=C(Nc1ccc([N+](=O)[O-])cc1Cl)c1cc(Cl)ccc1O | 43.9 | -2.57 | 24.1 | 2.53 | 4.01 | 5.02 | 7.85 | 16.6 | 3.13 | 61.3
21 | CC(=O)/N=c1/sc(S(N)(=O)=O)nn1C | 1.46 | 2.45 | 2.3 | 1.1 | 4.29 | 1.67 | 5.67 | 0.751 | 1.6 | -14.4
22 | COc1cc(C(=O)NS(=O)(=O)c2ccccc2C)ccc1Cc1cn(C)c2ccc(NC(=O)OC3CCCC3)cc12 | -0.736 | 1.77 | 0.79 | -1.19 | 1.49 | -2.28 | -0.546 | -0.0974 | 1.76 | 0.405
23 | C[C@H]1C[C@H]2[C@@H]3CCC4=CC(=O)C=C[C@]4(C)[C@H]3C(=O)C[C@]2(C)[C@@]1(O)C(=O)CO | -1.49 | -0.985 | 2.72 | -1.67 | -0.401 | -2.95 | -1.41 | 0.457 | -9.81 | 0.862
24 | N=S(=O)(O)Cc1noc2ccccc12 | -1.43 | -1.83 | -1.41 | -1.19 | -0.682 | -1.72 | -4.88 | -1.71 | -4.93 | -0.253
25 | Cc1ccc(-n2[nH]c(C)c(N=Nc3cccc(-c4cccc(C(=O)O)c4)c3O)c2=O)cc1C | -2.95 | -1.98 | 0.213 | -1.59 | -1.34 | -2.27 | 13.7 | -2.64 | -2.5 | 1.95
26 | Cc1ccc(S(=O)(=O)NC(=O)NN2CC3CCCC3C2)cc1 (stereo not given) | 1.02 | 1.27 | 1.73 | 0.944 | 1.58 | -0.55 | 35.3 | 1.96 | -4.19 | 0.367
27 | COC(=O)Nc1nc2cc([S+]([O-])c3ccccc3)ccc2[nH]1 (stereo not given) | 4.96 | 6.45 | 4.77 | 5.87 | 4.89 | 4.72 | 19.2 | 6.67 | 5.46 | 0.605
28 | CN1C(C(=O)Nc2ccccn2)=C(O)c2sccc2S1(=O)=O | -1.4 | 1.63 | -0.195 | 1.24 | 0.358 | 0.485 | -0.824 | -4.89 | 0.891 | -0.625
29 | Clc1ccc(C(Cn2ccnc2)OCc2csc3c(Cl)cccc23)c(Cl)c1 (stereo not given) | 2.06 | 3.55 | 1.45 | 1.99 | 8.8 | 6.02 | 10.7 | 13.8 | 1.94 | 5.27
30 | CN(C)C(=O)C(CCN1CCC(O)(c2ccc(Cl)cc2)CC1)(c1ccccc1)c1ccccc1 | 11.2 | 3.96 | 9.47 | 0.4 | 13.9 | 9.1 | 81.6 | 7.8 | 3.43 | 9.15
31 | CC1CCc2cc(F)cc3c(=O)c(C(=O)O)cn1c23 (stereo not given) | -0.61 | 1.22 | 0.338 | -0.551 | 1.41 | 2.29 | 0.388 | -1.52 | 0.839 | -18.7
32 | CC(N)C12CC3CC(CC(C3)C1)C2 (stereo not given) | -0.149 | 2.59 | 0.357 | 0.266 | 1.62 | 0.391 | 1.01 | 0.585 | -0.365 | -0.4
33 | O=C(O)c1cc(/N=N/c2ccc(O)c(C(=O)O)c2)ccc1O | -0.786 | 0.929 | 0.432 | 0.755 | 1.33 | 0.125 | 11.3 | -0.724 | -2.65 | 0.343
34 | CNC[C@H](O)[C@@H](O)[C@H](O)[C@H](O)CO | 1.22 | 3.72 | 2.92 | 1.9 | 4.71 | 1.37 | 3.01 | 2.28 | 3.8 | -1.42
35 | CCOC(=O)[C@H](CCc1ccccc1)N[C@@H](C)C(=O)N1Cc2cc(OC)c(OC)cc2C[C@H]1C(=O)O | -2.18 | -2.28 | -0.52 | -1.23 | -1.86 | -4.51 | 12.2 | -0.334 | -11 | 1.38
36 | O=C1Cc2cc(CCN3CCN(c4nsc5ccccc45)CC3)c(Cl)cc2N1 | 1.66 | 1.3 | 10.1 | 1.16 | 3.71 | 2.44 | 1.23 | 2.05 | -3.95 | 3.01
37 | CN1CC(=O)NC1=N | 1.19 | -0.026 | 4.55 | 2.89 | 6.17 | 2.06 | 10.1 | 2.65 | 3.88 | 1.35
38 | Cc1cc2nc3c(=O)[nH]c(=O)nc-3n(C[C@H](O)[C@H](O)[C@H](O)CO)c2cc1C | -1.75 | 2.89 | 0.461 | -0.233 | 2.78 | -1.29 | 6.98 | 4.43 | 2.29 | 1.1
